Results from PubChem BioAssay (EPA / NIEHS).
Values joined by “and” are separate entries in the source; they are usually repeats but may differ in a detail not shown here. Equal entries are not always repeated. The source holds several records for some structures; these can differ, active in one and inactive in another. Active and inactive are the calls of the source. Rule for the calls: active = hit-call score of the fitted dose curve at least 0.9, where 1 is the maximum; inactive = score below 0.9.

Key:
[1] = read-out: Monocyte Chemoattractant Protein-1 (MCP1), CCL2 (gene 6347); assay: BSK_CASM3C_MCP1: BioMAP Diversity Plus: CASM3C Assay for Monocyte Chemoattractant Protein-1 (MCP1) Biomarker Activity (AID 2283046); details: primary human coronary artery smooth muscle cells; actives raise or lower the signal;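 note: MCP-1 level quantified by ELISA 24 h after dosing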
[2] = BSK_CASM3C_Proliferation: Cell Proliferation Assessment in the BioMAP Diversity Plus: CASM3C Assay (AID 2283047); details: primary human coronary artery smooth muscle cells;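 note: sulforhodamine B total protein stain as relative cell number at 560 nm; sub-confluent cells exposed 48 h before staining; fitted both ways against DMSO so gain or loss of cell number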
[3] = read-out: Monokine induced gamma interferon (MIG), CXCL9 (gene 4283); assay: BSK_CASM3C_MIG: BioMAP Diversity Plus: CASM3C Assay for Monokine induced gamma interferon (MIG) Biomarker Activity (AID 2283048); details: primary human coronary artery smooth muscle cells; actives raise or lower the signal;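 note: MIG protein level measured by ELISA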
[4] = read-out: serum amyloid A (SAA), SAA1 (gene 6288); assay: BSK_CASM3C_SAA: BioMAP Diversity Plus: CASM3C Assay for serum amyloid A (SAA) Biomarker Activity (AID 2283049); details: primary human coronary artery smooth muscle cells; actives raise or lower the signal;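 note: SAA protein level quantified by ELISA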
[5] = BSK_CASM3C_SRB: Viability Assessment in the BioMAP Diversity Plus: CASM3C Assay (AID 2283050); details: primary human coronary artery smooth muscle cells;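 note: total protein by SRB staining as cytotoxicity measure in parallel cultures; cells exposed to compound for 24 h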
[6] = read-out: Thrombomodulin, THBD (gene 7056); assay: BSK_CASM3C_Thrombomodulin: BioMAP Diversity Plus: CASM3C Assay for Thrombomodulin Biomarker Activity (AID 2283051); details: primary human coronary artery smooth muscle cells; actives raise or lower the signal;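 note: thrombomodulin protein level measured by ELISA 24 h after dosing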
[7] = read-out: Tissue Factor, F3 (gene 2152); assay: BSK_CASM3C_TissueFactor: BioMAP Diversity Plus: CASM3C Assay for Tissue Factor Biomarker Activity (AID 2283052); details: primary human coronary artery smooth muscle cells; actives raise or lower the signal;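 note: cell surface tissue factor protein level read by ELISA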
[8] = read-out: Interferon-gamma inducible Protein 10 (IP10), CXCL10 (gene 3627); assay: BSK_hDFCGF_IP10: BioMAP Diversity Plus: hDFCGF Assay for Interferon-gamma inducible Protein 10 (IP10) Biomarker Activity (AID 2283053); details: primary human foreskin fibroblasts; actives raise or lower the signal
Outline: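 Primary foreskin fibroblasts, human; 24 h compound exposure; IP-10 by ELISA; bidirectional fit vs DMSO.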

[9] = read-out: Urokinase-type plasminogen activator receptor (uPAR), PLAUR (gene 5329); assay: BSK_CASM3C_uPAR: BioMAP Diversity Plus: CASM3C Assay for Urokinase-type plasminogen activator receptor (uPAR) Biomarker Activity (AID 2283054); details: primary human coronary artery smooth muscle cells; actives raise or lower the signal;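 note: cell-surface uPAR protein level quantified by ELISA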
[10] = read-out: Vascular cell adhesion molecule 1 (VCAM1), VCAM1 (gene 7412); assay: BSK_CASM3C_VCAM1: BioMAP Diversity Plus: CASM3C Assay for Vascular cell adhesion molecule 1 (VCAM1) Biomarker Activity (AID 2283055); details: primary human coronary artery smooth muscle cells; actives raise or lower the signal;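 note: VCAM-1 protein level quantified by ELISA on the cells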

Measured: AC50

C=C[Si](OC(C)=O)(OC(C)=O)OC(C)=O
inactive: all assays above

Nc1ccc(N)c(Cl)c1
active: [2] 28.7 µM | [3] 6.03 µM | [5] 16.1 µM | [6] 2.9 µM and 3.08 µM | [7] 1.13 µM | [8] 16 µM and 20.2 µM | [10] 27.2 µM and 11.1 µM
inactive: [1] | [3] | [4] | [5] | [7] | [9]

O=C(Cl)c1cc(C(=O)Cl)cc(C(=O)Cl)c1
active: [1] 32 µM | [2] 7.85 µM | [3] 29.2 µM | [4] 20 µM | [5] 15 µM | [6] 36.3 µM | [7] 20 µM | [8] 31 µM | [9] 26 µM | [10] 17.8 µM

c1ccc(-c2ccccn2)nc1
inactive: all assays above

O=c1c2ccccc2oc2ccccc12
active: [7] 2.7 µM
inactive: all other assays above

N#[N+]c1ccc2c(S(=O)(=O)[O-])cccc2c1O
inactive: all assays above

C/C=C\C/C=C/CCCCCCCCOC(C)=O
inactive: [1] | [6]
active: [2] 26.4 µM | [3] 28.5 µM | [4] 32.3 µM | [5] 36.9 µM | [7] 6.46 µM | [8] 34.3 µM | [9] 32.7 µM | [10] 23.3 µM

CCCCNc1ccc(NCCCC)c2c1C(=O)c1ccccc1C2=O
inactive: all assays above

CCCCC/C=C\C/C=C\CCCCCCCC(=O)OC
inactive: [4] | [6]
active: [1] 33.7 µM | [2] 14.4 µM | [3] 31.1 µM | [5] 31.7 µM | [7] 11.4 µM | [8] 33.5 µM | [9] 28.7 µM | [10] 21.6 µM

CCO[Si](CCCN=C=O)(OCC)OCC
inactive: all assays above

O=C(Nc1ccccc1SSc1ccccc1NC(=O)c1ccccc1)c1ccccc1
active: [2] 5.1 µM | [4] 5.22 µM | [6] 5.27 µM | [9] 5.17 µM | [10] 5.16 µM
inactive: [1] | [3] | [5] | [7] | [8]

CCCCCCCCc1ccc(Nc2ccc(CCCCCCCC)cc2)cc1
active: [2] 14.9 µM
inactive: all other assays above

CCCCC(CC)COCC1CO1 (stereo unspecified)
inactive: all assays above

C=CC(=O)OCC(Br)CBr (stereo unspecified)
inactive: [4]
active: [1] 27.1 µM | [2] 28.5 µM | [3] 28 µM | [5] 28.4 µM | [6] 32.8 µM | [7] 29.1 µM | [8] 5.47 µM | [9] 28.9 µM | [10] 11.4 µM

CCCCC(CC)COC(=O)c1ccccc1O (stereo unspecified)
active: [8] 16.4 µM
inactive: all other assays above

C=CC=CC=CCCCCC
active: [2] 5 µM | [10] 5 µM
inactive: all other assays above

CC(C)C(=O)C(C)C
inactive: all assays above

COc1ccc2nc(N)sc2c1
inactive: all assays above

CCOC(=O)c1ccccc1C(=C1C=C(Br)C(=O)C(Br)=C1)c1cc(Br)c(O)c(Br)c1
active: [1] 17.4 µM and 20 µM | [2] 20.3 µM and 22.1 µM | [3] 19.4 µM and 22.2 µM | [6] 15.8 µM and 20.4 µM | [8] 3.65 µM and 3.77 µM | [10] 19.4 µM and 23.1 µM
inactive: [4] | [5] | [7] | [9]

CCCCCCCCCCCCCCCC[N+](C)(C)CC
active: [1] 3.54 µM | [2] 1.61 µM | [3] 6.02 µM | [4] 2.61 µM | [5] 1.88 µM | [7] 2.19 µM | [8] 2.84 µM | [9] 3.16 µM | [10] 4.21 µM
inactive: [6]

C#CC1(O)CC[C@H]2[C@@H]3CCC4=CCCC[C@@H]4[C@H]3CC[C@@]21C (stereo partly specified)
active: [1] 32.1 µM | [2] 8.11 µM | [3] 20 µM | [4] 20 µM | [5] 31 µM | [6] 20 µM | [7] 20 µM | [8] 34.4 µM | [9] 20 µM | [10] 29.4 µM

CCOc1nc(F)cc2nc(S(=O)(=O)Nc3c(Cl)cccc3C(=O)OC)nn12
inactive: all assays above

O=C1CCCN1CCO
inactive: all assays above

c1ccc2c(c1)ccc1ncccc12
inactive: all assays above

CC1OC1C1CCC2(C)OC2C1 (stereo unspecified)
inactive: all assays above

CCO[Si](C)(OCC)OCC
inactive: all assays above

S=C(NC1CCCCC1)NC1CCCCC1
active: [6] 20 µM
inactive: all other assays above

CO[Si](OC)(OC)c1ccccc1
inactive: all assays above

CC(C)(c1cc(Br)c(OCCO)c(Br)c1)c1cc(Br)c(OCCO)c(Br)c1
active: [8] 23.3 µM | [10] 6.14 µM
inactive: all other assays above

C=CCOc1c(Br)cc(Br)cc1Br
inactive: [3] | [6]
active: [1] 32.3 µM | [2] 29.5 µM | [4] 20 µM | [5] 30.4 µM | [7] 16.9 µM | [8] 35.5 µM | [9] 33.5 µM | [10] 32.3 µM

c1ccc2c(c1)ccc1cc3c(ccc4ccccc43)cc12
inactive: [1] | [2] | [3] | [4] | [5] | [6] | [7] | [8] | [9] | [10]
active: [6] 0.0962 µM

O=Nc1ccc(O)cc1
inactive: all assays above

O=C(c1ccc(O)cc1)c1ccc(O)cc1O
inactive: [1] | [3] | [4] | [5] | [6] | [7] | [8] | [9] | [10]
active: [2] 15.7 µM and 10.5 µM | [10] 5.81 µM

C=CCOCC(O)CCl (stereo unspecified)
inactive: all assays above

COCc1c(C(C)C)nc(C(C)C)c(/C=C/[C@@H](O)C[C@@H](O)CC(=O)O)c1-c1ccc(F)cc1
active: [2] 0.056 µM | [6] 0.00777 µM | [7] 0.00777 µM
inactive: all other assays above

CN1C(=O)N(C)C(O)C1O (stereo unspecified)
inactive: [1] | [2] | [3] | [4] | [5] | [6] | [7] | [8] | [9] | [10]
active: [10] 0.179 µM
